Assay [1] concerns Wnt5a (protein binding on small-molecule microarray). The assay can be described thus: Wnt5a binders on small-molecule microarray, primary screen, biophysical, 635/667 nm fluorescence (AID 1142).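 Also: fluorescence read at 667 nm with signal to noise per printed feature.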 The following applies: 635 nm fluorescence, higher = more signal.
A short description of assay [2]: cell viability in Huh7 cells, primary screen, cytotoxicity control for HCV replication inhibitor project, CellTiter-Glo luminescence, basal, 48 h (AID 1143).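 Also: Huh7 hepatoma cells carrying a hepatitis C replication reporter with no stimulus; test concentration not given here.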 The following applies: Huh7 HCV replicon, higher = more signal, called active from +8 up or from −8 down.
The nature of assay [3]: P. aeruginosa biofilm formation inhibitors, primary screen, PAO1 strain, BacTiter-Glo luminescence, LB-PBS (AID 1144). The following applies: 12 h, higher = more signal.
The nature of assay [4]: CREB reporter modulators without forskolin, primary screen, cell-based, PC12, CRE-LacZ reporter, unstimulated (AID 1145). The following applies: no forskolin, luminescence, 4.5 h, higher = more signal, called active from +8 up or from −8 down.
A short description of assay [5]: CREB reporter modulators under forskolin, primary screen, cell-based, PC12, CRE-LacZ reporter, forskolin-stimulated (AID 1146).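 Also: PC12 cells with 6xCRE LacZ reporter stimulated by forskolin 10 µM; beta-galactosidase reporter signal reflecting CREB driven transcription.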 The following applies: luminescence, 4.5 h, higher = more signal, called active from +8 up or from −8 down.
Assay [6] addresses Streptavidin (Streptomyces avidinii) (UniProt P22629). The assay can be described thus: streptavidin binders on small-molecule microarray, primary screen, artefact control for SMM compound annotation, biophysical, 635/667 nm fluorescence (AID 1147).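 Also: signal reflects streptavidin binding to arrayed compounds as a control protein.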 The following applies: streptavidin binding, higher = more signal.
Assay [7] can be described thus: small-molecule binders of probe aInhba, primary screen, biochemical, small-molecule microarray, 635/667 nm fluorescence (AID 1148).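 Also: score merges 667nm spot fluorescence with signal-to-noise for antibody binding to printed compounds.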 The following applies: higher = more signal.
Assay [8] deals with Torsin-1A (Homo sapiens) (UniProt O14656). In words: torsin A binders from cell lysate, primary screen, small-molecule microarray, wild-type, 635/667 nm (AID 1149). The following applies: COS7 hTOR1A-WT lysate, 635 nm fluorescence, higher = more signal.
Assay [9] shares this target. In words: small-molecule binders of mutant TOR1A in lysate, primary screen, cell lysate, small-molecule microarray, COS7 lysate, 635/667 nm fluorescence (AID 1150).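 Also: score pools 667 nm emission and signal to noise measuring lysate protein binding.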 The following applies: COS7 hTOR1A mutant lysate, 635 nm fluorescence, higher = more signal.
Assay [10] concerns Sonic hedgehog protein (Shh). The assay can be described thus: small-molecule binders of Shh protein, primary screen, biochemical, small-molecule microarray, 635/667 nm fluorescence (AID 1151).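 Also: Shh protein binding to compounds spotted on small-molecule microarray slides; score combines spot fluorescence intensity with signal-to-noise across triplicate slides.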 The following applies: small-molecule microarray binding, 635 nm fluorescence; higher = more signal.
Assay [11] is described as follows: E. coli DRC41 culture turbidity changes, primary screen, E. coli filamentation inducer project, strain DRC41, OD650, 48 h (AID 1152).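 Also: E. coli MC1000 strain DRC41 lacking acrAB efflux pump and sulA.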 The following applies: E. coli DRC41 (acrAB sulA), higher = more signal, called active from +8 up or from −8 down.
The nature of assay [12]: small-molecule binders of probe aLefty1, primary screen, biochemical, small-molecule microarray, 635/667 nm fluorescence (AID 1153).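 Also: score merges spot fluorescence with signal-to-noise ratio from the scanned slide images.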 The following applies: higher = more signal.
A short description of assay [13]: PSAC antagonists in infected red cells, primary screen, cell-based, P. falciparum Indochina, OD700, 1 h (AID 1154). The following applies: P. falciparum Indochina infected RBC osmotic lysis, higher = more signal, called active from +8 up or from −8 down.
Assay [14] is described as follows: PSAC antagonists in infected red cells, primary screen, cell-based, P. falciparum Indochina, OD700, 2 h (AID 1155).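 Also: lysis reports solute entry through the parasite surface anion channel PSAC; channel blockers reduce lysis of infected cells.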 The following applies: P. falciparum Indochina infected erythrocytes, osmotic lysis OD700; higher = more signal, called active from +8 up or from −8 down.
Assay [15] is described as follows: osmotic lysis modulators in infected erythrocytes, primary screen, PSAC antagonist project, cell-based, P. falciparum Indochina, OD700, 3 h (AID 1156). The following applies: higher = more signal, called active from +8 up or from −8 down.
Assay [16] is described as follows: PSAC antagonists in infected red cells, primary screen, cell-based, P. falciparum Indochina, OD700, 18 h (AID 1157). The following applies: P. falciparum Indochina infected erythrocytes, osmotic lysis OD700, 18 h; higher = more signal, called active from +8 up or from −8 down.
Assay [17] in a line: modulators of S6 phosphorylation in cells, primary screen, cell-based, A549, cytoblot, luminescence, serum-stimulated (AID 1158).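 Also: serum-stimulated A549 lung adenocarcinoma cells; signal is phosphorylated S6 detected by cytoblot immunostaining with HRP secondary.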 The following applies: A549 phospho-S6 cytoblot, 5 h, higher = more signal.
In assay [18] the target is NADPH oxidase 2 (Homo sapiens) (UniProt P04839). In words: NOX2-dependent H2O2 signal modulators, primary screen, NOX inhibitor project, cell-based, HEK293-NOX2, PMA-stimulated, Amplex Red fluorescence (AID 1159). Also: test concentration not given here. The following applies: 45 min, higher = more signal, called active from +8 up or from −8 down.
Assay [19] deals with NADPH oxidase 4 (Homo sapiens) (UniProt Q9NPH5). In words: NOX4-dependent H2O2 signal modulators, primary screen, NOX inhibitor project, cell-based, HEK293-NOX4, tetracycline-induced, Amplex Red fluorescence (AID 1160). The following applies: 45 min, higher = more signal, called active from +8 up or from −8 down.
Assay [20] has as its target NADPH oxidase 5 (Homo sapiens) (UniProt Q96PH1). The assay can be described thus: NOX5-dependent H2O2 signal modulators, primary screen, NOX inhibitor project, cell-based, HEK293-NOX5, Amplex Red fluorescence (AID 1161). The following applies: HEK293-NOX5, ionomycin, 45 min, higher = more signal.

Active and inactive are the calls of the source. Unless noted, no rule for the calls is given here.

Consider eight compounds from PubChem BioAssay.

Chain of NADPH oxidase 5 (Homo sapiens) (Q96PH1 whole entry, looked up): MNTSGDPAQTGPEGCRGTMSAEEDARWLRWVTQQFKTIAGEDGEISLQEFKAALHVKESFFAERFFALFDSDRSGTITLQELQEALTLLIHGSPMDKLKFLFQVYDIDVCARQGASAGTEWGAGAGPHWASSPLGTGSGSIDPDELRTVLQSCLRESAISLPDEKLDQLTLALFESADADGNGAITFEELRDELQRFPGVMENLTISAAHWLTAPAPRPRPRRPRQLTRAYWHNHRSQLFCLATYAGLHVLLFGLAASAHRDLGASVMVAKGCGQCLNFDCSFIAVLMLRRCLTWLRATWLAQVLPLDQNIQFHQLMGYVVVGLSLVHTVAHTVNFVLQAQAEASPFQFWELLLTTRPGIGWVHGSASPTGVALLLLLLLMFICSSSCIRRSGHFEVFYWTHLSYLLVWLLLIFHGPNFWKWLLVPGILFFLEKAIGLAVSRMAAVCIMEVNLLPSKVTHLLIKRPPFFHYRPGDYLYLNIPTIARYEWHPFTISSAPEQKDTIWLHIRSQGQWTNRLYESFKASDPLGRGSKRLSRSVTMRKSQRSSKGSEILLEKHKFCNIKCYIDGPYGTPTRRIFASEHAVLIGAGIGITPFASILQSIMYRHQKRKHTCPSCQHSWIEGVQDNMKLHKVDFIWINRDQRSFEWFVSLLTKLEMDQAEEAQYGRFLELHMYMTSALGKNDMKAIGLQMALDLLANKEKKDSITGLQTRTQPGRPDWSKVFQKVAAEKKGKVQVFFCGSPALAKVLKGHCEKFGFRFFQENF
Chain of Torsin-1A (Homo sapiens) (O14656 whole entry, looked up): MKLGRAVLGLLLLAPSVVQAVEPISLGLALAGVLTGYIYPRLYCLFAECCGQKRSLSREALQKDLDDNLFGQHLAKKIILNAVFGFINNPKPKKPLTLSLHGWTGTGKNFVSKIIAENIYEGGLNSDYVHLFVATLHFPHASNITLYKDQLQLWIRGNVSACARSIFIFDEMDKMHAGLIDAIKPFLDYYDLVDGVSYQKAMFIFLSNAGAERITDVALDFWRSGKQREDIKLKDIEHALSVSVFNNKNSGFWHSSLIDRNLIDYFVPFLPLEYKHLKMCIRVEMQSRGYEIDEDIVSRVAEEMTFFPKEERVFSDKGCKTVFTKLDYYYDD
Chain of NADPH oxidase 4 (Homo sapiens) (Q9NPH5 whole entry, looked up): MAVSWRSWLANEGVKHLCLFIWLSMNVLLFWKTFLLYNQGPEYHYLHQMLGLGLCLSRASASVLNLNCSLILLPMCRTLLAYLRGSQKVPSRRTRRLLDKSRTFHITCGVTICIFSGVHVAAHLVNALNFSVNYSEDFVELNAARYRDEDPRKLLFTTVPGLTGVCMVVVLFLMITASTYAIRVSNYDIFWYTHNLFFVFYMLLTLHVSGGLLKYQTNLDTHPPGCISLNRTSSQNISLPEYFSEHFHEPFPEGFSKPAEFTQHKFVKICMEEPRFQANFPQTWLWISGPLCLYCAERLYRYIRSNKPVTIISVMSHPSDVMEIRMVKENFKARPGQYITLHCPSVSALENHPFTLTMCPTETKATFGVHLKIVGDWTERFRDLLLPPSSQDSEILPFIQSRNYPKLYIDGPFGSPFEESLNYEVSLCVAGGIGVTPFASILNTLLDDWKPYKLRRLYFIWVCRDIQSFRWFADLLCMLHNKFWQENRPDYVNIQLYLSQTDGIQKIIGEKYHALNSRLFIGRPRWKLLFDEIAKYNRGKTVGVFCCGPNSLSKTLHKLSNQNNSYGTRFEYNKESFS
Chain of Streptavidin (Streptomyces avidinii) (P22629 whole entry, looked up): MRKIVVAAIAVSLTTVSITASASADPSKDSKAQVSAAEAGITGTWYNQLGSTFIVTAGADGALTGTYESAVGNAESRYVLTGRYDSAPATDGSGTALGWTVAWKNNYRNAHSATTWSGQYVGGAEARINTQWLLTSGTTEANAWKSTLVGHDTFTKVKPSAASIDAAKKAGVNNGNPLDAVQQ
Chain of NADPH oxidase 2 (Homo sapiens) (P04839 whole entry, looked up): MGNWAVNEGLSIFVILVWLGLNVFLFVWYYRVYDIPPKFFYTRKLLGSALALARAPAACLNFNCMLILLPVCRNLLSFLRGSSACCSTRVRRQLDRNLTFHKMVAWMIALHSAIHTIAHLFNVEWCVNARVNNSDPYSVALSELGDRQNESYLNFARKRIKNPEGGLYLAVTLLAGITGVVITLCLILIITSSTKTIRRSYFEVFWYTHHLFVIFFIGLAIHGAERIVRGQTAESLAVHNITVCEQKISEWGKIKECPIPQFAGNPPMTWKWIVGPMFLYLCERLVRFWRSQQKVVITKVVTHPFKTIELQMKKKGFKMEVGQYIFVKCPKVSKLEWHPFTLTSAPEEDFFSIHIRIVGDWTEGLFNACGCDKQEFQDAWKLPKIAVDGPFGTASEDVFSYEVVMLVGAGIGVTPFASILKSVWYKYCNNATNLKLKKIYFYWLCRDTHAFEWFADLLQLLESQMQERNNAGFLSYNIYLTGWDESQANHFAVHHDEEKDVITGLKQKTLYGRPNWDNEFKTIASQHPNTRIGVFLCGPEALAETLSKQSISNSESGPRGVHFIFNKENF

Take `COCCOC(=O)N1C(=O)[C@@]2(c3cc(C#CCCO)ccc31)[C@H](C(N)=O)[C@H]1C(=O)O[C@H](c3ccccc3)[C@H](c3ccccc3)N1[C@@H]2c1ccc(OCCO)cc1`: the composite z-score stood at 0.622 in assay [1]; 0.438 in assay [6]; 0.0391 in assay [7]; 1.47 in [8]; 0.684 in [9]; 1.36 in [10]. This compound also gave a composite z-score in [12] of 0.157. In addition, the z-score in assay [2] is -0.869 (inactive); in [3], -0.402 (inactive); in assay [4] it was -0.141 (inactive); in [5], -0.087 (inactive); in assay [11], -0.138 (inactive); in assay [13], 23.4 (active). Also, the z-score in [14] is 5.49 (inactive); in assay [15], 1.88 (inactive); in assay [16], 1.3 (inactive); in assay [17], 0.388; in [18], 1.78 (inactive); in assay [19], 1.1 (inactive). In addition, the z-score in assay [20] came to 0.785.
`CN(C)C(=O)[C@]1(CCS(=O)(=O)c2ccccc2)N=C(c2ccc(OCCCO)cc2)O[C@@H]1c1ccccc1`: the composite z-score in [1] was 0.995; in assay [6], 1.22; in assay [7], 0.204; in [8] it was 0.957; in assay [9] it was 0.831; in assay [10] it was -0.707. Besides, the composite z-score in [12] was -0.0072. The z-score in [2] was -2.87 (inactive); in assay [3], -1.52 (inactive); in [4] it was 1.42 (inactive); in assay [5] it was 1.1 (inactive); in assay [11] it was 0.0024 (inactive); in assay [13] it was 30.8 (active). Besides, the z-score in [14] is 25.7 (active); in [15], 2.91 (inactive); in assay [16], 6.06 (inactive); in assay [17], 0.0637; in [18] it was -0.461 (inactive); in [19], 1.52 (inactive). The z-score in [20] was -2.3.
For `COCCOC(=O)N1C(=O)[C@@]2(c3cc(C#CCNC(N)=O)ccc31)[C@H](c1ccc(OCCO)cc1)N1[C@H](c3ccccc3)[C@H](c3ccccc3)OC(=O)[C@H]1[C@@H]2C(=O)NC[C@H](O)c1ccccc1`, the composite z-score in [1] came out at 0.423; in [6], 0.904; in [7] it was 0.111; in assay [8], 0.367; in assay [9] it was 0.792; in assay [10], 1.27. Moreover, the composite z-score in assay [12] came to 0.119. Also, the z-score in [2] was -0.441 (inactive); in assay [3] it was -0.498 (inactive); in assay [4], -1.56 (inactive); in assay [5], -0.567 (inactive); in assay [11], 0.402 (inactive); in assay [13], 1.65 (inactive). Further, the z-score is 1.1 (inactive) in assay [14]; 0.624 (inactive) in assay [15]; 0.457 (inactive) in assay [16]; -0.144 in assay [17]; 2.22 (inactive) in [18]; 1.06 (inactive) in [19]. The z-score in assay [20] was -0.137.
`C=C/C=C/[C@@H]1C(=C)CN([C@@H](Cc2ccccc2)C(=O)OC)[C@H]1[C@@H](O)Cc1ccccc1`: the composite z-score in assay [1] is -0.0425; in assay [6] it was 0.185; in assay [7], -0.0418; in assay [8], 0.218; in assay [9], 0.795; in [10], 0.949. The composite z-score in assay [12] was -0.0601. Moreover, the z-score in assay [2] was -0.342 (inactive); in assay [3], -0.428 (inactive); in [4], 3.38 (inactive); in [5], 2.05 (inactive); in assay [11] it was 0.834 (inactive); in assay [13] it was 0.743 (inactive). Further, the z-score is 0.362 (inactive) in assay [14]; -0.41 (inactive) in assay [15]; 0.109 (inactive) in [16]; 0.294 in assay [17]; 0.0619 (inactive) in [18]; -0.199 (inactive) in assay [19]. In addition, the z-score in assay [20] came out at 0.568.
As to `CCCCNC(=O)c1ccc(C#C[Si](C(C)C)(C(C)C)C(C)C)c(OC(C)=O)c1`, the composite z-score in assay [1] was 0.268; in assay [6] it was 1.04; in [7], -0.187; in assay [8], 0.598; in assay [9] it was 0.216; in [10], 1.74. The composite z-score in [12] is -0.0518. Moreover, the z-score in assay [2] was -0.915 (inactive); in [3], -0.084 (inactive); in [4], 0.223 (inactive); in assay [5], 0.184 (inactive); in assay [11], -0.52 (inactive); in assay [13], 0.964 (inactive). In addition, the z-score is 0.272 (inactive) in [14]; 0.551 (inactive) in [15]; 0.158 (inactive) in assay [16]; 0.152 in [17]; 1.26 (inactive) in assay [18]; 0.355 (inactive) in assay [19]. Also, the z-score in assay [20] amounted to 0.458.
Consider `C=C(/C(=C/C[C@@H](OC(C)=O)c1ccc(CO)o1)c1cc(C(=O)OC)ccc1OC)C(C)C`, for which the composite z-score in assay [1] is 0.201; in assay [6], -0.446; in assay [7], 0.148; in assay [8] it was 0.431; in assay [9], 0.549; in [10] it was 1.07. Further, the composite z-score in assay [12] was -0.0536. For the same compound, the z-score in [2] was -0.143 (inactive); in [3], -0.0434 (inactive); in assay [4], 0.247 (inactive); in [5], 2.78 (inactive); in [11], 0.225 (inactive); in assay [13], 4.3 (inactive). Moreover, the z-score in assay [14] is 0.758 (inactive); in assay [15] it was 1.35 (inactive); in assay [16], 0.479 (inactive); in assay [17], -0.0642; in assay [18] it was -0.169 (inactive); in assay [19], -0.673 (inactive). The z-score in assay [20] is -0.988.
Turning to `[N-]=[N+]=Nc1ccccc1C[C@]1(C(=O)O)N=C(c2ccc(OCCCO)cc2)O[C@H]1c1ccccc1N=[N+]=[N-]`, the composite z-score in [1] was 0.0284; in [6], 1.58; in assay [7] it was 0.362; in assay [8] it was 0.327; in [9], 0.241; in [10], -0.0242. The composite z-score in assay [12] was found to be 0.612. In addition, the z-score was -1.26 (inactive) in assay [2]; 0.0243 (inactive) in assay [3]; 0.274 (inactive) in assay [4]; -1.65 (inactive) in assay [5]; 0.476 (inactive) in assay [11]; 30.8 (active) in assay [13]. For the same compound, the z-score was 27.6 (active) in assay [14]; 2.88 (inactive) in assay [15]; 4.45 (inactive) in assay [16]; -0.0428 in assay [17]; -2.72 (inactive) in [18]; 0.551 (inactive) in [19]. In [20], this compound returned a z-score of -2.15.
`C=C(/C(=C/C[C@H](OC(=O)c1ccncc1)c1cccc(OCCO)c1)c1cnc2ccccc2c1)C(C)C`: the composite z-score in assay [1] is 0.518; in [6], 0.929; in assay [7] it was -0.05; in assay [8], -0.382; in assay [9], -0.22; in [10] it was 2.23. This compound gave a composite z-score in [12] of -0.0046. Besides, the z-score in [2] was -7.81 (inactive); in assay [3] it was 0.503 (inactive); in [4], 30.3 (active); in [5], -0.386 (inactive); in [11], -0.599 (inactive); in assay [13], 6.01 (inactive). Further, the z-score in assay [14] was 2.44 (inactive); in assay [15] it was -2.09 (inactive); in assay [16], 0.626 (inactive); in assay [17], -0.787; in [18], -4.67 (inactive); in [19], -0.946 (inactive). The compound also registered a z-score in assay [20] of -1.49.
